The supplement of paper PMC4022240
± gives the standard deviation.

T1: HaloTag-ATRX ADD domain (163-292)
T1 chain: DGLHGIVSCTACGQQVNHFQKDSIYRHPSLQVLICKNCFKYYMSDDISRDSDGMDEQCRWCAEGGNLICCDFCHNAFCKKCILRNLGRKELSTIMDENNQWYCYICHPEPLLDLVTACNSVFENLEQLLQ


Experiments:
Assay in all cases: peptide microarray binding signal (635 nm), min-max normalized on array (fraction of array maximum); higher = stronger binding
Settings in all cases: peptide region: Unmod H1 variant
[1] = target: T1, HaloTag-ATRX ADD domain (163-292)
Outline: (§1)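 An Axon GenePix 4000B scanned the arrays at 635 nm for signal and at 532 nm to catch misprints. Those arrays held histone 13-mer peptide–cellulose conjugates printed in triplicate on nitrocellulose with a Cy3 tracer, blocked overnight at 4°C and probed for 1 h at 4°C with biotin-labelled HaloTag reader fusions (10 nM to 1 μM) plus streptavidin-Alexa Fluor 647 or with rabbit histone antibodies (1:10,000 to 1:2,000) plus anti-rabbit Alexa 647. Each binding signal is a triplicate-spot mean intensity, scaled min-max within its library.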

[2] = target: HaloTag-ING2 PHD (mouse Ing2 200-280)
Outline: as §1

[3] = target: anti-H3K4me3 antibody ab8580
Outline: as §1

[4] = target: anti-H3K9me3 antibody ab8898
Outline: as §1

[5] = binder concentration: 1:2,000 dilution
[6] = binder concentration: 1:10,000 dilution

Binder	peptide microarray binding signal ([1]; binder concentration: 50 nM)	peptide microarray binding signal ([1]; binder concentration: 500 nM)	peptide microarray binding signal ([2]; binder concentration: 10 nM)	peptide microarray binding signal ([2]; binder concentration: 100 nM)	peptide microarray binding signal [3, 5]	peptide microarray binding signal [3, 6]	peptide microarray binding signal [4, 5]	peptide microarray binding signal [4, 6]
ASAAPEKPLAGKK [Unmod H1 variant A S A A P E K P L A G K K]	0.0171 ± 0.0014	0.0163 ± 0.00078	0.00603 ± 0.00016	0.0206 ± 0.0028	0.00151 ± 4.1e-05	0.00262 ± 0.00011	0.000891 ± 5.9e-05	0.00115 ± 2e-05
AGKKAKKPAKAAA [Unmod H1 variant A G K K A K K P A K A A A]	0.0147 ± 0.00057	0.0114 ± 0.0028	0.00507 ± 0.00099	0.00539 ± 0.00095	0.000585 ± 4.5e-05	0.000856 ± 8.9e-06	0.000181	0.000692 ± 7.3e-06
PAGPSVSELIVQA [Unmod H1 variant P A G P S V S E L I V Q A]	0.0127 ± 0.00021	0.00367 ± 0.00014	0.00203 ± 3.6e-05	0.00177 ± 3.1e-05	0.00111 ± 0.00011	0.00097 ± 2.6e-05	0.000438 ± 1.7e-05	0.00075 ± 7.9e-06
IVQAASSSKERGG [Unmod H1 variant I V Q A A S S S K E R G G]	0.0196 ± 0.0029	0.0152 ± 0.00061	0.0112 ± 0.00078	0.0197 ± 0.0013	0.00279 ± 6.5e-05	0.00708 ± 0.00071	0.00216 ± 0.00024	0.00306 ± 0.00012
ERGGVSLAALKKA [Unmod H1 variant E R G G V S L A A L K K A]	0.0175 ± 0.00043	0.0165 ± 0.00037	0.0122 ± 0.00043	0.0252 ± 0.0017	0.00283 ± 4.9e-05	0.00496 ± 0.00014	0.00225 ± 8.6e-05	0.00283 ± 4.9e-05
LKKALAAAGYDVE [Unmod H1 variant L K K A L A A A G Y D V E]	0.0162 ± 0.00021	0.0149 ± 0.00063	0.00322 ± 3.5e-05	0.004606 ± 3.8e-05	0.000982 ± 5.9e-05	0.001655 ± 1.6e-05	0.000861 ± 5.4e-05	0.001211 ± 1.2e-05
YDVEKNNSRIKLG [Unmod H1 variant Y D V E K N N S R I K L G]	0.0163 ± 0.00037	0.0175 ± 0.00085	0.00841 ± 0.00067	0.0132 ± 0.00014	0.000944 ± 1.6e-05	0.00114 ± 3e-05	0.000453 ± 1.5e-05	0.00075 ± 1.6e-05
IKLGIKSLVSKGT [Unmod H1 variant I K L G I K S L V S K G T]	0.0221 ± 0.0027	0.0236 ± 0.00098	0.00656 ± 0.00055	0.0191 ± 0.0018	0.00147 ± 3.9e-05	0.00262	0.00109 ± 2.9e-05	0.001441 ± 1.4e-05
SKGTLVQTKGTGA [Unmod H1 variant S K G T L V Q T K G T G A]	0.0193 ± 0.0038	0.0147 ± 0.00052	0.003939 ± 2.1e-05	0.0162 ± 0.0012	0.000812 ± 6.2e-05	0.0012 ± 2.4e-05	0.000211 ± 2.2e-06	0.00075 ± 7.9e-06
GTGASGSFKLNKK [Unmod H1 variant G T G A S G S F K L N K K]	0.01633 ± 0.00015	0.00986 ± 0.0013	0.00251 ± 5.1e-05	0.00539 ± 0.00089	0.000547 ± 1.9e-05	0.00114 ± 3e-05	0.0003926 ± 3.9e-06	0.00121 ± 3.2e-05
LNKKASSVETKPG [Unmod H1 variant L N K K A S S V E T K P G]	0.0199 ± 0.0032	0.0256 ± 0.00069	0.00776 ± 0.0013	0.0114 ± 0.00013	0.00126 ± 7.1e-05	0.00165 ± 3.2e-05	0.000921 ± 2e-05	0.00127 ± 4.6e-05
TKPGASKVATKTK [Unmod H1 variant T K P G A S K V A T K T K]	0.0164 ± 0.00041	0.0137 ± 0.0012	0.00215 ± 5e-05	0.00694 ± 0.00026	0.00117 ± 0.00015	0.00097 ± 9.9e-06	0.000302 ± 6.2e-06	0.000692 ± 7.3e-06
TKTKATGASKKLK [Unmod H1 variant T K T K A T G A S K K L K]	0.032 ± 0.02	0.0136 ± 0.00069	0.00257 ± 9.1e-05	0.00829 ± 0.00095	0.000642 ± 2.2e-05	0.001027 ± 1e-05	0.000181	0.000519 ± 5.6e-06
KKLKKATGASKKS [Unmod H1 variant K K L K K A T G A S K K S]	0.0152 ± 0.00029	0.00691 ± 0.0006	0.00161 ± 6.7e-05	0.0034 ± 0.00046	0.000396 ± 1.2e-05	0.000856 ± 8.9e-06	0.000257 ± 2.5e-05	0.000461
SKKSVKTPKKAKK [Unmod H1 variant S K K S V K T P K K A K K]	0.0224 ± 0.0075	0.00633 ± 9.9e-05	0.00113 ± 3.2e-05	0.00206 ± 0.00011	0.000359 ± 9.7e-06	0.000628 ± 6.7e-06	0.000121 ± 1.3e-06	0.000577 ± 6.2e-06
KAKKPAATRKSSK [Unmod H1 variant K A K K P A A T R K S S K]	0.0344 ± 0.02	0.0133 ± 0.00041	0.00227 ± 5.2e-05	0.0068 ± 0.00046	0.000755 ± 1.4e-05	0.00103 ± 2.1e-05	0.000211 ± 2.2e-06	0.00075 ± 7.9e-06
KSSKNPKKPKTVK [Unmod H1 variant K S S K N P K K P K T V K]	0.0196 ± 0.0037	0.0061 ± 0.00013	0.00185	0.003543 ± 3.1e-05	0.000774 ± 1.4e-05	0.000913	0.000181	0.00075 ± 7.9e-06
KTVKPKKVAKSPA [Unmod H1 variant K T V K P K K V A K S P A]	0.0149 ± 0.00058	0.0041 ± 5.8e-05	0.001552 ± 9.3e-06	0.00369 ± 0.00015	0.0005286 ± 5.1e-06	0.000799 ± 8.3e-06	0.000121 ± 2.7e-06	0.000461
KSPAKAKAVKPKA [Unmod H1 variant K S P A K A K A V K P K A]	0.0194 ± 0.0034	0.00619 ± 0.00021	0.00167 ± 3.4e-05	0.0159 ± 0.014	0.000283	0.000571 ± 1.1e-05	0.000196 ± 2.1e-06	0.000577 ± 6.2e-06
KPKAAKARVTKPK [Unmod H1 variant K P K A A K A R V T K P K]	0.0178 ± 0.00067	0.0125 ± 0.0019	0.00173 ± 3.7e-05	0.00439 ± 0.00016	0.00051 ± 1.5e-05	0.00097 ± 4e-05	0.000166 ± 1.8e-06	0.000404 ± 4.4e-06
